In PubChem BioAssay AID1463 (National Center for Advancing Translational Sciences (NCATS), 2008) one finds Potency data, which are given here for 15 compounds.

Values joined by “and” are separate entries in the source; they are usually repeats but may differ in a detail not shown here. Identical values can stand only once. Out of some 280,000 compounds screened, about 2,600 (0.93%) were called active. Not shown: some 8% with an inconclusive outcome. The call rests on the fitted dose curve; in most records, active means well fitted curve in the direction sought with a large enough effect; inconclusive means small, poorly fitted or top-dose-only effect; inactive means flat fitted curve, though single readings scatter. Shown is part of a subset that was picked to be rich in actives. Entries that show only a call come without a potency.
Potency means the concentration at half of the fitted maximal effect; tags describe the fitted curve by direction and shape or compound fluorescence and quenching.

This assay in a line: Counterscreen qHTS for Inhibitors of Tau Fibril Formation, Fluorescence Polarization. Further: nearly all actives have a fitted effect of over 55% in size. The note with it: tau K18 P301L (four-repeat tau fragment) Alexa594 fluorescence, heparin fibrillization; series mostly up to 57.7 µM. From the text: NIH Molecular Libraries Probe Production Network [MLPCN]
NIH Chemical Genomics Center [NCGC]
Assay Provider: Carlo Ballatore, University of Pennsylvania
The microtubule-associated protein tau is an abundant protein in the axons of neurons that stabilizes microtubules. With its ability to modulate microtubule dynamics, tau contributes directly or indirectly, to key structural and regulatory cellular functions. Particularly important is the influence tau exerts on axonal transport, which allows signaling molecules, trophic factors and other essential cellular constituents to travel along the axons. Under pathological conditions, tau becomes sequestered into insoluble aggregates called neurofibrillary tangles. This phenomenon is believed to have pathological consequences by promoting axonal transport deficits that ultimately lead to synaptic dysfunction and neuronal loss. To identify inhibitors of tau aggregation, a heparin-induced tau fibril formation assay was used that employed a recombinantly expressed fragment of tau, K18 (Q242-E372), bearing a P301L mutation (Gustke et al. 1994; Hong et al. 1998). […] Total fluorescence (555 nm excitation and 632 nm emission) was measured to identify fluorescent or absorbent compounds at this wavelength. Such compounds may be artifacts that interfere with the Alexa 594 Tau fluorescence polarization assay.
Gustke, N., B. Trinczek, et al. (1994). "Domains of tau protein and interactions with microtubules." Biochemistry 33(32): 9511-22.
Hong, M., V. Zhukareva, et al. (1998).
Li, W. and V. M. Lee (2006). "Characterization of two VQIXXK motifs for tau fibrillization in vitro." Biochemistry 45(51): 15692-701.
von Bergen, M., S. Barghorn, et al. (2001). "Mutations of tau protein in frontotemporal dementia promote aggregation of paired helical filaments by enhancing local beta-structure." J Biol Chem 276(51): 48165-74.
NCGC Assay Protocol Summary:
For screening, 2 uL/well human K18 P301L (15 uM unlabeled and 0.24 uM Alexa 594-labeled tau final concentrations) in reagent buffer (100 mM sodium acetate pH 7) was dispensed into black solid 1536-well plates (Grenier) using a solenoid-based dispenser. Following transfer of 23 nL compound or DMSO vehicle by a pin tool, 2 uL/well heparin (20 uM final concentration) in reagent buffer was added and the plate centrifuged 15 s at 1000 RPM. Plates were incubated 6 hr at 37 C and then 1 uL/well ThT (30 uM final concentration) was added. After a 1 hr ambient incubation, the plates were read by an Envision (Perkin Elmer) to monitor Alexa 594 FP (555 nm excitation and 632 nm emission).
Keywords: NIH Roadmap, MLPCN, MLI, MLSMR, NCGC, qHTS, tau, tauopathies, Alzheimer's disease, fibril, neurodegeneration, aggregation
For the compound `CC(C)(C)c1ccc(S(=O)(=O)Nc2ccc(O)c(Sc3nc4ccccc4s3)c2)cc1`, the Potency is 8.91 µM [quencher] (active).

Take `CCCN(C/C=C/I)C1CCc2ccc(O)cc2C1` (stereo not given): the Potency entry was “inactive”. `CO[C@@H]1C[C@@H](C[C@H]2CC[C@H](C)[C@@H]([C@@H](C)C(=O)O)O2)O[C@]2(O[C@](C)([C@H]3CC[C@@](C)(C4OC([C@H]5O[C@@](O)(CO)[C@H](C)C[C@@H]5C)C[C@@H]4C)O3)C[C@H]2C)[C@@H]1C` (stereo not given in full): the Potency entry was “inactive”. For the compound `CC[C@]1(O)C(=O)OCc2c1cc1n(c2=O)Cc2cc3ccccc3nc2-1`, the Potency result is “inactive”.

Consider `C=CCN1CCC2(C)c3cc(O)ccc3CC1[C@@H]2C` (stereo not given in full), for which the Potency entry was “inactive”. The value for `COc1ccccc1-c1[se]c2ccccc2c1I` was “inactive”. The value for `O=C(OCC1O[C@@H](OC(=O)c2cc(O)c(O)c(O)c2)[C@@H](OC(=O)c2cc(O)c(O)c(O)c2)[C@@H](OC(=O)c2cc(O)c(O)c(O)c2)[C@@H]1OC(=O)c1cc(O)c(O)c(O)c1)c1cc(O)c(O)c(O)c1` (stereo not given in full) was 10 µM [quencher] (active); that for `c1ccc2sc(SNC3CCCCC3)nc2c1` was “inactive”; that for `CC[C@@H]1CN2CC[C@@H]1C[C@H]2[C@H](O)c1ccnc2ccc(OC)cc12` was “inactive”.

`COC1CC(OC2CC[C@@]3(C=O)C4CC[C@]5(C)C(C6=CC(=O)OC6)CC[C@@]5(O)C4CC[C@]3(O)C2)OC(C)C1O` (stereo not given in full): the Potency result was “inactive”. For `CN(C)C1C(=O)C(C(N)=O)=C(O)[C@@]2(O)C(=O)C3=C(O)c4c(O)cccc4[C@@](C)(O)C3C[C@@H]12` (stereo not given in full), the Potency entry was “inactive”.

For `CN(C)[C@@H]1C(=O)C(C(N)=O)=C(O)[C@@]2(O)C(=O)C3=C(O)c4c(O)cccc4[C@@](C)(O)C3CC12` (stereo not given in full), the Potency result is “inactive”. Turning to `CC(=O)c1c(O)c(C)c(O)c(Cc2c(O)c3c(c(C(=O)/C=C/c4ccccc4)c2O)OC(C)(C)C=C3)c1O`, the Potency is 15.8 µM [quencher] (active) and 12.6 µM [quencher] (active). With `CCCCCCCCCCCCCC(=O)O[C@@H]1[C@@H](C)[C@@]2(O)[C@@H](C=C(CO)C[C@]3(O)C(=O)C(C)=C[C@@H]23)[C@@H]2C(C)(C)[C@]12OC(C)=O`, the Potency result was “inactive”. Regarding `N#CC(C#N)=Cc1cc(O)c(O)c([N+](=O)[O-])c1`, the Potency entry is “inactive”.
